Rows were chosen to be rich in hits. Some 7.5% of all compounds tested hit in one or more screens of this group.
NPC1 promoter act: qHTS Assay for NPC1 Promoter Activators | Huh7 NPC1 promoter luciferase reporter, 24 h | Potency, µM (top dose mostly 9.22 µM), inactives show at the top dose activation, actives largely listed as activators | actives 2.4% (n = 320,000); further: % of control where 0% means no effect; nearly all actives have a fitted effect of over 60% in size
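Cells: Huh7 expressing luciferase under the NPC1 promoter, 1500/well. Seeded 2 h, compound added, incubated 24 h at 37 °C. Luciferase reagent, 10 min ambient, then luminescence.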
Rab9 prom act: qHTS Assay for Rab9 Promoter Activators; actives 2.8% (n = 320,000); Huh7 Rab9 promoter-luciferase reporter, luminescence, 24 h; Potency, µM (series often up to 9.22 µM), inactives show at the highest dose activation, negative = inhibition, usual class: activators; further: % of control where 0% means no effect; nearly all actives have a fitted effect of over 60% in size
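Stable Rab9-luc Huh7, 1500 cells/well, 2 h settle; cmpd in DMSO, 24 h, 37 °C/5% CO2; luciferase reagent 10 min RT; luminescence.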
ELG1 genotox: qHTS screen for small molecules that induce genotoxicity in human embryonic kidney (HEK293T) cells expressing luciferase-tagged ELG1; Potency, µM (highest dose often 46 µM), for the others: at the top dose activity change, positive = activation, most hits filed as activators; HEK293T ELG1-luciferase reporter, luminescence, 16 h; actives 1.3% (n = 330,000); further: % of control where 0% means no effect; nearly all actives have a fitted effect of over 60% in size
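HEK293T cells expressing luciferase-tagged ELG1 were exposed to compound or DMSO vehicle for 16 hr at 37 °C and 5% CO2. Luciferase activity was then measured with ONE-Glo after 30 min at room temperature.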
SMN2 splice up: qHTS Assay for Enhancers of SMN2 Splice Variant Expression | AID 1458, 2008 | HEK293 SMN2-luciferase splicing reporter, luminescence, 30-36 h | actives 2.8% (n = 210,000) | Potency, µM (doses to about 46.1 µM), for inactives: at the top dose activity change, positive = activation, most hits filed as activators; further: % of control where 0% means no effect; nearly all actives have a fitted effect of over 55% in size
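HEK293 cells carry an SMN2 minigene-luciferase reporter in which exon 7 inclusion puts luciferase in frame. Cells were seeded at 2000 cells/well, attached for 10-12 hours, then exposed to compounds for 30-36 hours at 37C before ONE-Glo luminescence.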
FLuc counter: qHTS profiling assay for firefly luciferase inhibitor/activator using purifed enzyme and Km concentrations of substrates (counterscreen for miR-21 project) | Luciferin 4-monooxygenase (Photinus pyralis), P08659 | purified FLuc, Km substrates, luminescence inhibition | Potency, µM (series often up to 57.5 µM), for inactives: at the top dose activity change, negative = inhibition, usual class: inhibitors | actives 6.9% (n = 360,000);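 further: plate controls were vehicle for no effect and reference inhibitor for full effect; nearly all actives have a fitted effect of over 55% in size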
Target sequence (P08659 whole entry, looked up): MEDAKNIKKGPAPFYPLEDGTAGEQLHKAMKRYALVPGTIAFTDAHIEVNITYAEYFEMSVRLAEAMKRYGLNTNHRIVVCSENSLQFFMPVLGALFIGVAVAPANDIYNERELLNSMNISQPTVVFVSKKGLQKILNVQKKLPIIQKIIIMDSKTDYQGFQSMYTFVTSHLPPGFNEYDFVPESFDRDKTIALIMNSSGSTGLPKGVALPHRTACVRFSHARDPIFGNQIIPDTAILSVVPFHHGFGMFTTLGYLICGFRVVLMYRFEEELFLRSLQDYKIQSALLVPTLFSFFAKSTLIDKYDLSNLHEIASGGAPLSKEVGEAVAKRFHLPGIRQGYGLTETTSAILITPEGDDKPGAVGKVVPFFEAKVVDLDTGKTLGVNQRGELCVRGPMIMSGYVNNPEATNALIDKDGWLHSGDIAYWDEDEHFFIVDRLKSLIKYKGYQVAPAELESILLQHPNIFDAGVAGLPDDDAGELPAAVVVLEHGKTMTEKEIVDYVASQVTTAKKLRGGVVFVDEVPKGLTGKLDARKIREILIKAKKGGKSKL
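Purified P. pyralis luciferase, 10 nM final, with Km-level 10 uM D-luciferin and 10 uM ATP in 50 mM Tris acetate pH 7.5, 10 mM Mg acetate, 0.01% Tween-20, 0.05% BSA; 6-point qHTS titration about 60 µM downward; luminescence read.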
Numbers without * were called inactive; ? = inconclusive; . = no result given; [ ] = dose if it differs, or a comment. The call rests on the fitted dose curve; in most records, active means well fitted curve in the direction sought with a large enough effect; inconclusive means small, poorly fitted or top-dose-only effect, or another doubt; inactive means no such curve, though single readings can be large; an effect the other way counts as inactive or inconclusive. Potency means the concentration at half of the fitted maximal effect.

SMILES	NPC1 promoter act	Rab9 prom act	ELG1 genotox	SMN2 splice up	FLuc counter
Cc1c(C(=O)O)sc(=S)n1CCOc1ccccc1	1%	12%	-1%	-13%	4%
CC1=NN(C(N)=S)C(=O)C1N=Nc1ccc(Br)cc1 (configuration not stated)	2.2µM*	3.5µM*	9.2µM*	.	6µM*
COc1ccc(OCc2cc(C(=O)N(C)C3CCOC3)no2)c(Cl)c1 (configuration not stated)	2%	9%	12%	.	?
CCCSc1ncc(Cl)c(C(=O)Nc2ccc(S(=O)(=O)N3CCCC(C)C3)cc2)n1 (configuration not stated)	.	.	.	-27%	-2%
O=C(Nc1ccc(Cl)cc1Cl)C1=Cc2ccccc2OC1	1.4µM*	1µM*	2.1µM*	?	1.9µM*
CCCNC(=O)C(=O)NCCC1=CCCCC1	-1%	4%	7%	-8%	-1%
O=[N+]([O-])c1ccc(N2CCSCC2)cc1	-1%	1%	4%	.	-2%
CC(=O)NC1=NN(C(C)=O)C(C)(CS(=O)(=O)c2ccc(C)c(C)c2)S1 (configuration not stated)	2%	-6%	1%	1%	0%
CN(/N=C/c1c[nH]c2ccccc12)c1cnn(-c2ccc(F)c(Cl)c2)c(=O)c1Cl	-1%	11%	3%	8%	13µM*
O=C(Cn1ccsc1=NC(=O)C(F)(F)F)c1ccccc1	?	2.8µM*	15%	?	-12%
C/C(=N\Nc1ccc(Cl)c(C(=O)O)c1)c1cccc([N+](=O)[O-])c1	?	?	17%	.	19µM*
Cc1nc(NS(=O)(=O)c2ccccc2)sc1C(=O)N/N=C/c1ccccc1	1%	2%	3%	.	9.5µM*
NNc1nc(-c2ccccc2)cs1	14%	16%	?	-48%	?
COc1ccccc1-c1cc(C(=O)Nc2cc(C)on2)no1	2%	?	13%	?	-13%
O=C(N/N=C/c1cn(-c2ccccc2)nc1-c1cccs1)c1ccncc1	0%	-2%	-2%	2%	11µM*
CC(C)N=Cc1c(O)[nH]c2ccccc12	2%	-7%	1%	-4%	3%
CC1(C)CC(=O)c2c(O)cc(OCc3ccc(Br)cc3)cc2O1	2.5µM*	2.8µM*	2.6µM*	?	3µM*
Cc1c(C(=O)N2CCOCC2)oc2ccc(Br)cc12	-4%	25%	10%	.	-17%
Cn1c(/C(C#N)=C/c2ccccc2Br)nc2ccccc21	.	.	.	5%	7.6µM*
COC(=O)Cn1c(=NC(=O)c2ccc(Cl)s2)sc2cc(C)ccc21	?	?	?	4µM*	0.13µM*
Clc1ccc(N2CCOCC2)nn1	-1%	2%	-3%	-16%	1%
COc1ccc(Cl)cc1NC(=O)CC(C)c1ccccc1 (configuration not stated)	3%	-3%	0%	-13%	2%
COc1ccc(CC(=O)NC2CCSc3ccccc32)c(OC)c1 (configuration not stated)	-3%	1%	-3%	.	1%
Cc1cc(-c2n[nH]c(=S)o2)c(C)n1-c1ccccc1	?	2.5µM*	?	7.1µM*	3µM*
C/C(=N\OCC(=O)Nc1ccccc1C(=O)O)c1cccs1	13%	16%	2%	.	21µM*
N#Cc1cccc(NC(=O)Cc2ccsc2)c1	-1%	1%	1%	.	-3%
CCCCSc1nnc2c(n1)[nH]c1ccccc12	?	1.3µM*	?	3.5µM*	?
CN1CCc2cc(NC(=O)Nc3cccnc3)ccc21	9.2µM*	?	.	?	.
O=C(O)/C=C\C(=O)Nc1ccc(N2CCN(c3cccc(Cl)c3)CC2)cc1	-9%	1%	2%	-4%	?
Cn1c(=O)[nH]c(=O)c2c1nc(OC(=O)c1ccccc1)n2CC(O)COc1ccccc1 (configuration not stated)	-1%	-2%	1%	-12%	-1%

Compound activity as filed in PubChem.
